# Source: PubChem (Broad Institute)
# NOMO-1 viab = STK33 inhibitor candidate reducing NOMO-1 cell viability; NOMO-1 AML viability, CellTiter-Glo luminescence, 72 h; 37,000 compounds, 7.5% hits; inhibition, % (test concentration not listed); in the data active = inhibition above about 80%; inconclusive = no clear call, values can overlap the other calls
# Hedgehog inh = Sonic Hedgehog pathway inhibition | Shh-LIGHT2 Gli-luciferase reporter, 30 h | inhibition, % (test concentration not listed) | 22,000 compounds, 2.1% hits;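 active = mean inhibition across valid replicates above about 65%, limit read from the data; inconclusive = mean under the limit, yet half or more replicates past it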;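 also: pathway switched on by Shh-conditioned medium diluted 1 in 25 in low serum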
# MITF inhib = inhibitors of MITF; TRPM1 promoter luciferase, luminescence, 24 h; inhibition, % (concentration not given with the values); 37,000 compounds, 0.28% hits; AID 2240; in the data active = inhibition above about 85%; inconclusive = no clear call, values can overlap the other calls; inactive = below about 68%;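 also: human melanocyte line stably carrying TRPM1 promoter luciferase reporter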
# Active calls of the source: *; ? = inconclusive; . = no result shown. The list is not random: actives were taken first. Their share in the collection is about 7.9%.
SMILES,NOMO-1 viab,Hedgehog inh,MITF inhib
NC(=NC(=O)c1ccc(Cl)cc1)c1ccc(C(F)(F)F)cn1,13,-83,-39
C[C@H](CO)N1C[C@H](C)[C@H](CN(C)Cc2ccc(Cl)c(Cl)c2)Oc2c(NC(=O)C3CCOCC3)cccc2C1=O,9,22,3
O=C(COc1cccc(C(F)(F)F)c1)NCc1cccnc1,13,.,1
COCCNC(=O)c1c(NC(=O)c2ccccc2C)sc2c1CCCC2,13,.,-39
C[C@H]1CN([C@@H](C)CO)C(=O)Cc2cc(NS(=O)(=O)c3ccc(Cl)cc3)ccc2O[C@@H]1CN(C)Cc1ccc2c(c1)OCO2,48,?,13
Cc1cccc(-n2c(N)cc(=O)nc2SCC(=O)Nc2sc3c(c2C#N)CCCCCC3)c1,39,.,64
O=C(CC1NC(=O)NC1=O)Nc1cccc(C(F)(F)F)c1 (stereo not given),1,.,-9
Cc1cc(SCC(=O)Nc2ccc(SC(F)F)cc2)nc2ccccc12,-18,.,-8
C[C@H]1CN([C@@H](C)CO)C(=O)c2cc(NC(=O)Nc3ccc(F)cc3)ccc2O[C@H]1CN(C)Cc1ccc2c(c1)OCO2,92*,-25,7
C[C@H](CO)N1C[C@H](C)[C@H](CN(C)Cc2ccc(C(=O)Nc3ccccc3N)cc2)Oc2c(NS(=O)(=O)c3ccccc3)cccc2C1=O,139*,.,29
CC(C)NC(=O)Nc1ccc2c(c1)C(=O)N([C@H](C)CO)C[C@@H](C)[C@@H](CN(C)Cc1ccc(C(=O)Nc3ccccc3N)cc1)O2,31,.,-29
Cc1cc(=O)oc2cc(OC(C)C(=O)NCC3CCCO3)ccc12 (stereo not given),24,.,0
C[C@@H]1CN([C@@H](C)CO)C(=O)c2cc(NS(C)(=O)=O)ccc2O[C@H]1CN(C)Cc1ccc(C(=O)Nc2ccccc2N)cc1,27,.,-9
C[C@H](CO)N1C[C@H](C)[C@@H](CN(C)S(=O)(=O)c2ccccc2)Oc2ccc(NC(=O)Nc3ccc(C(F)(F)F)cc3)cc2C1=O,69,8,?
COc1cc([C@@H]2c3cc4c(cc3C(OC3O[C@@H]5COC(C)O[C@H]5[C@H](O)[C@H]3O)C3COC(=O)[C@@H]32)OCO4)cc(OC)c1O (stereo not given in full),101*,31,38
C=CCN1C(=O)/C(=C/c2cn(C(C)CC)c3ccccc23)C(=O)NC1=S (stereo not given),132*,.,5
NC[C@@H]1O[C@H](c2ccccc2)Cc2c1ccc(O)c2O,112*,35,13
CCOC(=O)N1CC=C2C(C1)C(c1cccc(C(F)(F)F)c1)C(C#N)=C(N)C2(C#N)C#N (stereo not given),113*,17,9
COCCNC(=O)c1ccccc1NC(=O)Nc1ccc(Cl)cc1,-2,.,-74
Cc1ccc(S(=O)(=O)Nc2ccc3c(c2)C(=O)N([C@@H](C)CO)C[C@H](C)[C@@H](CN(C)Cc2ccc(Oc4ccccc4)cc2)O3)cc1,106*,22,10
Cc1cccc(-c2nc3cc(NC(=O)COc4ccccc4[N+](=O)[O-])ccc3o2)c1,-20,.,-46
CC1OC(OCC2OC(O[C@H]3CC[C@@]4(C)C(CC[C@@]5(C)C6=C(CCC45)C4CC(C)(C)CC[C@]4(C(=O)OC4OC(CO)C(O)C(O)C4O)CC6)C3(C)C)C(O)C(O)C2O)C(O)C(O)C1O (stereo not given in full),.,-5,.
COc1ccc(S(=O)(=O)Nc2cccc3c2O[C@H](CN(C)Cc2ccc(Cl)c(Cl)c2)[C@H](C)CN([C@@H](C)CO)C3=O)cc1,31,53,-4
O=C(CC1(O)C(=O)N(CCOc2ccccc2)c2ccccc21)c1ccc2c(c1)CCCC2 (stereo not given),49,.,5
COC(=O)c1cccc(C(=O)Nc2cnc3ccccc3c2)n1,123*,-3,-9
SMILES,NOMO-1 viab,Hedgehog inh,MITF inhib
C[C@H]1CN([C@@H](C)CO)C(=O)c2cc(NS(=O)(=O)c3ccc(F)cc3)ccc2O[C@@H]1CN(C)Cc1ccc(Oc2ccccc2)cc1,117*,30,15
CC(C)NC(=O)Nc1ccc2c(c1)CC(=O)N([C@H](C)CO)C[C@@H](C)[C@@H](CN(C)S(=O)(=O)c1ccc(F)cc1)O2,3,-3,-3
COc1ccc(-n2c(CSc3nnc(-c4ccc(OC)c(OC)c4)n3-c3ccccc3)n[nH]c2=S)cc1,30,.,4
Cc1ccc(NC(=O)C(C)Oc2ccc(Br)cc2)c([N+](=O)[O-])c1 (stereo not given),3,.,-33
COc1ccc(NC(=O)N(C)C[C@@H]2Oc3c(NC(=O)Nc4ccc(C(F)(F)F)cc4)cccc3C(=O)N([C@@H](C)CO)C[C@@H]2C)cc1,56,-7,-5
COc1ccc(NC(=O)Nc2ccc3c(c2)C(=O)N([C@H](C)CO)C[C@H](C)[C@H](CN(C)Cc2ccc(Cl)c(Cl)c2)OCCCC[C@@H](C)O3)cc1,98*,23,17
C=C(C)C(=O)O[C@H]1C[C@@]2(C)OC(=CC2=O)/C(COC(C)=O)=C\[C@H]2OC(=O)C(=C)C12 (stereo not given in full),120*,?,34
CN(C)c1ccc(/C=C2\C(=O)Nc3ccccc32)c2ccccc12,86*,7,29
COc1ccc(S(=O)(=O)N(C)C[C@H]2OCCCC[C@@H](C)Oc3ccc(NS(=O)(=O)c4ccc(Cl)cc4)cc3C(=O)N([C@H](C)CO)C[C@@H]2C)cc1,65,35,24
CCOC(=O)Cc1[nH]nc2c1C(C1CC=CCC1)C(C#N)=C(N)O2 (stereo not given),114*,.,16
C=C1C(=O)O[C@@H]2C3O[C@]3(C)CC/C=C(/C)CC[C@@H]12 (stereo not given in full),107*,67*,68
CCN(CC(=O)Nc1ccc(C(N)=O)cc1)S(=O)(=O)c1ccc(F)cc1,-17,.,-36
CCN(CC)c1ncc2c(=S)[nH]c(=S)[nH]c2n1,11,2,0
Cc1ccc2nc(-c3ccc(C)c(NC(=O)COc4ccc([N+](=O)[O-])cc4)c3)oc2c1,10,.,-61
CC(=O)OC[C@]12[C@H](OC(C)=O)[C@H](OC(C)=O)[C@@H]3[C@@H](OC(C)=O)[C@@]14O[C@@]3(C)COC(=O)c1cnccc1CC[C@H](C)C(=O)O[C@@]4(C)[C@@H](O)[C@H](O)[C@@H]2OC(C)=O,119*,-4,29
CC(c1ccco1)N(C(=O)c1sc2ccccc2c1Cl)c1ccccn1 (stereo not given),44,.,18
C[C@H]1CN([C@@H](C)CO)C(=O)c2cccc(NS(=O)(=O)c3cccs3)c2O[C@H]1CN(C)CC1CC1,-7,-27,-14
CC(C)NC(=O)Nc1ccc2c(c1)CC(=O)N([C@H](C)CO)C[C@H](C)[C@H](CN(C)Cc1ccc(C(=O)Nc3ccccc3N)cc1)O2,126*,.,24
C[C@H]1CN([C@@H](C)CO)C(=O)c2cc(NC(=O)Nc3cccc4ccccc34)ccc2O[C@H]1CN(C)Cc1ccc(Cl)c(Cl)c1,?,.,34
